According to PubChem BioAssay AID629 (Emory University Molecular Libraries Screening Center, 2007):
The whole screen tested about 86,000 compounds, of which about 1,400 (1.6%) were called active. The sample holds actives, similar compounds and a random draw of the others, so the mix is not that of the screen. Unmarked numbers belong to inactive results. No stated cut-off is given here; in the data, active means inhibition above about 50%; inactive means the rest.

The molecules below were run against Estrogen receptor (Homo sapiens) (UniProt P03372) (assay: ERα–SRC-1 coactivator interaction inhibitors, primary screen, biochemical, TR-FRET, ERα LBD, estradiol-bound (AID 629;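 further: 0% = receptor plus peptide control and 100% = peptide only without receptor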)). Settings: TR-FRET ER-alpha LBD / SRC-1 peptide, at 25.6 µM, hits give high values.
Estrogen receptor (Homo sapiens), sequence (P03372 whole entry, looked up, the tested form may be a part): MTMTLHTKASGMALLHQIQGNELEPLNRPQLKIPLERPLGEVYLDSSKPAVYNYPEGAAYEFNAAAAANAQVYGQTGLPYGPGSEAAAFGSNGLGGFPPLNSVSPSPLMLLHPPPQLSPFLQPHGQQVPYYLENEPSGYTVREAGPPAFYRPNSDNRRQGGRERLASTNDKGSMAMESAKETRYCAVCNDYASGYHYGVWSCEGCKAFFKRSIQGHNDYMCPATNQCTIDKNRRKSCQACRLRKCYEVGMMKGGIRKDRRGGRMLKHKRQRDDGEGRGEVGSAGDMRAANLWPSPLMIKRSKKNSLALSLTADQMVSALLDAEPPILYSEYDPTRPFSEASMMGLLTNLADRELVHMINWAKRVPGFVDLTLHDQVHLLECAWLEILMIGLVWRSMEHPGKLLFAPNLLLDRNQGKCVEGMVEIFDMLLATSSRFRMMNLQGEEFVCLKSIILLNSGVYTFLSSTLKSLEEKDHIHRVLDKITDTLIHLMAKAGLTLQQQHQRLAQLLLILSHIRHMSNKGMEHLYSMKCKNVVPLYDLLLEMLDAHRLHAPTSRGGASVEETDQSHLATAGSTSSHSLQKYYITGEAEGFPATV

For `CC1CCc2c(sc(NC(=O)c3ccc(Cn4cc(Br)cn4)o3)c2C(N)=O)C1` (stereo unspecified), the inhibition was 50.6% (active).
With `CNC(=O)c1c(NC(=O)c2ccc(S(=O)(=O)N3CCOCC3)cc2)sc2c1CCC2` the inhibition was 94.5% [fluorescence artefact?] (active).
In the case of `CCCCCN1CC(O)=C(c2nc(-c3ccc(Cl)cc3)cs2)C1=N`, the inhibition is reported as 65.8% [fluorescence artefact?] (active).
`COCCCn1c(Cc2csc(Nc3cccc(Cl)c3)n2)nnc1SCC(=O)OC1CCCCC1` was tested, and the inhibition was 67.4% [fluorescence artefact?] (active).
`CCCCOc1ccccc1/C=c1/sc2nc(-c3oc4ccccc4c3C)nn2c1=O` was tested, and the inhibition was 50% (active).
With `CCOc1ccccc1/C=c1\sc2nc(-c3ccco3)nn2c1=O` the inhibition was 57.2% (active).
For `Cc1ccc2c(c1)sc1ncc(NC(=O)c3ccccc3)c(=O)n12`, the inhibition was 53.5% [fluorescence artefact?] (active).
In the case of `CS(=O)(=O)c1ccc2c(c1)SC1=NC(=O)/C(=C/c3ccco3)C(=N)N12`, the inhibition is reported as 82.8% [fluorescence artefact?] (active).
For `O=C(c1cn(-c2ccccc2)nc1-c1cccnc1)N1CCCCC1`, the inhibition was 93.3% [fluorescence artefact?] (active).
With `COC(=O)c1cnn2c(C(F)(F)F)cc(-c3ccco3)nc12` the inhibition was 62.1% (active).
`COc1ccc(-n2c(SCC(=O)Nc3ccc4c(c3)OCO4)nnc2C(C)N2CCCCC2)cc1` (stereo unspecified) was tested, and the inhibition was 55.2% (active).
`CC1Cc2ccccc2N1C(=O)CSc1nnc(-c2ccc(S(=O)(=O)N3CCCCC3)cc2)o1` (stereo unspecified) was tested, and the inhibition was 72.8% [fluorescence artefact?] (active).
With `Cc1ccc2[nH]c(=O)c(-c3nc4c(C)cccn4c3NCc3ccco3)cc2c1` the inhibition was 92.7% [fluorescence artefact?] (active).
In the case of `CCCCCCc1cc2cc(-c3nnc(-c4ccccc4)o3)c(=O)oc2cc1O`, the inhibition is reported as 53.5% (active).
With `Cc1cc(C)c2c(n1)nn1c(N3CCN(c4cccc(Cl)c4)CC3)cc(C)nc21` the inhibition was 73.8% (active).
`CS(=O)(=O)N(CC(=O)NCc1ccco1)c1ccc2c(c1)OCO2` was tested, and the inhibition was 53.8% (active).
`N#CC1=C(N)Oc2c(sc3ccccc23)C1c1ccco1` (stereo unspecified) was tested, and the inhibition was 85.9% [fluorescence artefact?] (active).
In the case of `CCO/C([O-])=N/c1c[n+](N2CCOCC2)no1`, the inhibition is reported as 51.1% (active).
`Fc1ccc(-c2ccc(-c3nn4c(-c5ccco5)nnc4s3)o2)cc1` was tested, and the inhibition was 69.7% [fluorescence artefact?] (active).

Point of comparison: `CC(C)(C)c1ccc(OC2=CS(=O)(=O)c3ccccc32)cc1`, inhibition -1.62%. Against it:
- Cc1cc(NC(=O)CSc2nc(C(C)C)nc3sc4c(c23)CCC(C)C4)no1 (stereo unspecified) — lower, -14.6%
- CCOC(=O)c1c(NC(=O)c2ccc(Br)o2)sc2c1CCCC2 — higher, 7.77%
- Cc1ccc(CN(C(=O)c2sc3ccccc3c2Cl)C2CCS(=O)(=O)C2)cc1 (stereo unspecified) — higher, 6.88%
- C/C=C/C(=O)Nc1nnc(C(C)C)s1 — lower, -19.7%
- COc1ccc(C(=O)Nc2nc(-c3ccc(S(=O)(=O)N4CCOCC4)cc3)cs2)cc1 — higher, 3.26%
- CNC(=O)c1c(NC(NC(=O)c2ccco2)C(=O)c2ccc(Cl)cc2)sc2c1CCCC2 (stereo unspecified) — lower, -3.84%
- CCOC(=O)c1ccc2c(c1)nc(SCC(=O)NC(C)C)n2CC — higher, 26.4%
- CCOc1cc(C(=O)Nc2c(C)ccc3nsnc23)cc(OCC)c1OCC — higher, 8.18%
- CCCCCN1CC(O)=C(c2ccccc2)C1=N — higher, 2.06%
- N#CC(=C1CCCC1)c1nc(-c2ccc(Cl)cc2)cs1 — lower, -5.55%
- Cc1ccc(S(=O)(=O)Oc2ccc(/C=N/NC(=O)c3c(Cl)cnn3C)cc2)cc1 — lower, -7.62%
- C=CCn1c(CC(=O)Nc2cccc(OC)c2)nnc1SCC(=O)NC1CCCCC1 — lower, -5.03%
- COCCCn1c(SCC(=O)Nc2ccccc2)nnc1-c1ccncc1 — higher, -1.59%
- CCOC(=O)/C=c1\s/c(=C\c2ccccc2OC)c(=O)n1CC(=O)N1CCOCC1 — lower, -4.48%
- CCc1nc2oc3ccccc3c(=O)c2c(=O)n1Cc1ccc(OC)cc1 — higher, 21%
- O=c1nc2s/c(=C\c3ccco3)c(=O)n2nc1Cc1ccccc1 — higher, 28.7%
- CCOc1ccccc1C(=O)NCc1ccco1 — higher, 10.6%
- COC(=O)CSc1nc(C)c2ccc(OC)cc2n1 — lower, -6.48%
- CC1CCCCC1NC(=O)C1CCCN1S(=O)(=O)c1cccc2nsnc12 (stereo unspecified) — higher, 11.2%
- Cc1cc(C)c(NC(=O)CN2CCOCCOCCOCCOCC2)c(C)c1 — higher, 3.92%
- O=C(CN1CCCCCC1)N1c2ccccc2Sc2ccc(C(F)(F)F)cc21 — lower, -9.51%
- Cc1ccccc1NC(=O)c1ccccc1 — lower, -4.17%
- Cc1nc(NNC(=O)c2ccccc2)cc(-c2ccccc2)n1 — higher, -1.45%
- Cc1cccc(N(C(=O)c2ccc(CN3CCOCC3)o2)C(C(=O)NC2CCCCC2)c2ccc(F)cc2)c1 (stereo unspecified) — higher, 2.65%
- COC(=O)c1cn(-c2ccccc2)nc1-c1cccnc1 — higher, 1.49%
- COc1ccccc1N1CCN(C(=O)c2cn(-c3ccccc3)nc2-c2cccnc2)CC1 — higher, 0.39%
- O=C(N/N=C\c1cccc(Br)c1)c1ccccc1-n1cccc1 — higher, -1.04%
- Oc1ccc(-c2onc3ccc(Cl)cc23)cc1 — higher, 2.22%
- O=S(=O)(NN=C1CCCCCCC1)c1ccc(Br)cc1 — lower, -3.65%
- COC(=O)c1cc2nc(-c3ccccc3)cc(C(F)(F)F)n2n1 — lower, -12%
- O=C(NCc1ccco1)c1cnn2c(C(F)(F)F)cc(-c3ccco3)nc12 — higher, 6.58%
- CC1(C)C2CCC13CS(=O)(=O)NC3C2 (stereo unspecified) — higher, 3.36%
- CCc1nnc(NC(=O)CSc2nc3ccccc3c(=O)n2CCCOC)s1 — higher, 14.8%
- O=C1/C(=C/c2cccs2)CCc2ccccc21 — higher, 5.05%
- Cc1ccc(-n2c(SCC(=O)Nc3ccc4c(c3)OCO4)nnc2-c2ccccn2)cc1 — lower, -7.91%
- Cc1ccc(-n2c(SCC(=O)Nc3ccc4c(c3)OCO4)nnc2-c2ccoc2C)cc1 — higher, -0.65%
- O=C1N=C(N2CCCC2)S/C1=C\c1cccc(Br)c1 — lower, -3.71%
- CSc1nc2nc3c(c(=O)n2[nH]1)CCC3 — lower, -5.51%
- CNc1nc(SC)nc(N(C#N)CC(=O)OC)n1 — lower, -12.1%
- O=C(NCC(=O)N(Cc1cccs1)C(C(=O)NC1CCCCC1)c1ccco1)c1cccs1 (stereo unspecified) — higher, -0.84%
- O=C(Cc1c[nH]c2ccccc12)OCCOC(=O)Cc1c[nH]c2ccccc12 — lower, -4.73%
- COc1cccc(NC(=O)CN2CCN(c3nc(-c4cccc(OC)c4)cs3)CC2)c1 — lower, -8.12%
- CCS(=O)(=O)c1ccc2oc(SCC(=O)N3c4ccccc4CC3C)nc2c1 (stereo unspecified) — higher, 14%
- CC1Cc2ccccc2N1C(=O)CSc1nc2ccccc2o1 (stereo unspecified) — lower, -8.05%
- O=C(CCN1c2ccccc2Sc2ccccc21)Nc1ccccc1 — lower, -1.92%
- Cc1ccc(Nc2nnc(SCc3ccccc3)s2)cc1 — higher, -0.81%
- O=C(CCN1CCc2ccccc2C(O)(c2ccccc2)C1)c1ccc2c(c1)OCCO2 (stereo unspecified) — higher, 6.71%
- Cc1ccc(SCC(=O)c2cc(C)c(OC(=S)N(C)C)c(C)c2)cc1 — higher, 1.54%
- COc1ccc(-c2nc3ccccc3n2CCC(C)C)cc1OC — higher, 0.74%
- Cc1ccc2nc(SC(C)C(=O)NCc3ccco3)[nH]c2c1 (stereo unspecified) — higher, 0.42%
- CCNCc1cc2cc(C)ccc2[nH]c1=O — higher, 5.96%
- COc1ccc(CC(=O)Nc2ccc(-c3nnc(-c4ccccc4)o3)cc2)cc1 — higher, 40.1%
- CCCCCCc1cc2cc(-c3nnc(-c4cccc(OC)c4)o3)c(=O)oc2cc1O — lower, -2.99%
- CCOc1ccc(S(=O)(=O)NCCSc2ccccc2)cc1 — higher, 0.2%
- Cc1cc(C)c2c(n1)nn1c(-n3ccnc3)cc(C)nc21 — higher, 4.13%
- Cc1cc(C)c2c(n1)nn1c(N3CCOCC3)cc(C)nc21 — higher, 10.7%
- COc1ccc(C2CC(c3cccs3)=Nc3ccccc3S2)cc1OC (stereo unspecified) — higher, 15.7%
- Cc1cccc(-c2nc3c(c(SCC(=O)N4CCOCC4)n2)CCCC3)c1 — lower, -17.1%
- Cc1nc(NC(=O)C2CCCCC2)sc1C — higher, 0.45%
- CS(=O)(=O)N(CC(=O)N1CCN(Cc2ccc3c(c2)OCO3)CC1)c1ccc2c(c1)OCO2 — higher, 2.04%
- O=C(Cn1nnc(-c2ccc3c(c2)OCO3)n1)NCc1ccco1 — higher, 41.7%
- COC(=O)c1cccc(N(C(=O)c2ccco2)C(C(=O)NC2CCCC2)c2ccco2)c1 (stereo unspecified) — lower, -14.6%
- Cc1cc2c(c(=O)n1Cc1ccco1)C(c1ccccc1)C(C#N)=C(N)O2 (stereo unspecified) — lower, -11.1%
- CC1=C(C(=O)Nc2ccccc2)C(c2ccco2)C(C#N)=C(SCC(N)=O)N1 (stereo unspecified) — lower, -3.05%
- Cc1cc(C(=O)OC(C)C(=O)Nc2cccc(S(=O)(=O)N3CCOCC3)c2)c(C)o1 (stereo unspecified) — higher, 0.74%
- CCOC(=O)Cc1csc(NC(=O)CSc2nnc(-c3cccnc3)n2Cc2ccco2)n1 — lower, -5.63%
- Cc1cc(N2CCN(S(=O)(=O)c3ccc(C)c(C)c3)CC2)c2ccccc2n1 — higher, 16.1%
- CCNCCC(=O)N1c2ccccc2Sc2ccc(NC(=O)OCC)cc21 — lower, -22%
- O=C(NCCN1CCN(Cc2ccccc2)CC1)c1cc2c(=O)[nH]c3ccccc3c2s1 — higher, 24.2%
- Cc1nnc2sc(-c3ccco3)nn12 — higher, 0.95%
- FC(F)(F)c1nnc2sc(-c3ccco3)nn12 — higher, 2.64%
